The text below walks through data of PubChem BioAssay.

SMILES strings stand for the structures. For some assays here: Entries with a potency or affinity are not part of this list. Calls of active or inactive are those of the source. Rule as the data show it, unless noted: active = inhibition above about 80%; inactive = the rest.

The nature of experiment [1]: compounds altering circadian rhythm period length – cell-based, LOPAC library, luminescence reporter (AID 2774; call rule not given here;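 also: values are relative to mean of DMSO wells on each plate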). Conditions: circadian reporter cells, at 7 µM, actives lie on both sides.
Experiment [2] in a line: blockers of polyQ-driven CASP3 activation – cell-based (AID 1583). Particulars: polyglutamine-induced caspase-3 activation, cell assay; stronger effect = higher value;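 tested at 10 µM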.
Experiment [3] is described as follows: yeast 75Q aggregation reduction – 75Q-TubU reporter (AID 1593). Conditions: Yeast 75Q polyglutamine aggregation reporter.
The nature of experiment [4]: restoration of touch response, mutant HTT neurons – whole organism, C. elegans mechanosensory neurons, N-terminal huntingtin (AID 1599). Particulars: C. elegans polyQ-huntingtin mechanosensory neurons, stronger effect = higher value.
Experiment [5] can be described thus: blockers of cytochrome c efflux from mitochondria – biochemical, purified mitochondria (AID 1603).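 Also: mouse liver mitochondria challenged with calcium chloride; signal normalized to the plate average as 100%.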 Conditions: stronger effect = lower value.
Experiment [6] can be described thus: blockers of cellular phospholipid synthesis – cell-based, LOPAC library, screen 4, primary screen (AID 1347384; call rule not given here). Particulars: animal cells, phospholipid biosynthesis inhibition screen; at 10 µM.
Experiment [7] in a line: compounds altering HSF1 focus formation in cells – imaging, Selleck Cancer Library (AID 1347162; in the data active = plate-normalised HSF1 focus index below about 0.46). Conditions: human cells, HSF1 nuclear foci imaging, at 10 µM; SSMD: measured here: HSF1 foci SSMD mean; cell count: measured here: cell number; plate-normalised HSF1 focus index: stronger effect = lower value.
Experiment [8] can be described thus: EMT-state selective cytotoxicity in co-culture – imaging, PC-3E GFP, TEM4-18 mCherry, primary screen (AID 1345086;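 active = compounds killing one labelled cell type while sparing the other, by normalised counts and ratio limits, not self-fluorescent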;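 also: cells exposed to compound for 72 h before imaging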;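 as to red/green cell ratio (normalised): normalised mesenchymal count divided by normalised epithelial count so high means epithelial killing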). Conditions: PC-3E GFP / TEM4-18 mCherry co-culture, imaging cell counts, at 1 µM.
Experiment [9] is described as follows: growth inhibition, single agents and combos, LFS_MB_1R, cell-based, cisplatin or BGB combos, synergistic combos for chromothripsis tumors (AID 1671452).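 Also: cells exposed for 96 hours before readout.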 Conditions: LFS_MB_1R medulloblastoma cells, stronger effect = higher value.
The nature of experiment [10]: growth inhibition, single agents and combos, HTB85, cell-based, BGB or cisplatin IC20 combos, synergistic combos for chromothripsis tumors (AID 1671453).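 Also: cells exposed for 96 hours before readout; 0% = vehicle DMSO and 100% = high DMSO killing control.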 Conditions: HTB85 osteosarcoma cells, drug combinations, stronger effect = higher value.
Experiment [11] is described as follows: growth inhibition, single agents and combos, CRL2098, cell-based, BGB or cisplatin IC20 combos, synergistic combos for chromothripsis tumors (AID 1671454).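 Also: cells exposed for 96 h before readout; 0% = vehicle DMSO and 100% = killing by high DMSO.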 Particulars: CRL2098 osteosarcoma cells, drug combinations, stronger effect = higher value.
Experiment [12] in a line: growth inhibition, single agents and combos, HD-MB03, cell-based, BGB or cisplatin IC20 combos, synergistic combos for chromothripsis tumors (AID 1671455; in the data active = inhibition above about 83%;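 also: 0% = vehicle DMSO and 100% = high DMSO as cytotoxic control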). Conditions: HD-MB03 medulloblastoma cells, stronger effect = higher value.
Experiment [13] can be described thus: growth inhibition, single agents and combos, UWB1.289, cell-based, BGB or cisplatin combos, synergistic combos for chromothripsis tumors (AID 1671456).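 Also: cells exposed to compound for four days; 0% = vehicle DMSO and 100% = killing by high DMSO.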 Particulars: UWB1.289 ovarian carcinoma cells, stronger effect = higher value.
Experiment [14] in a line: growth inhibition, single agents and combos, LFS_MB_2R, cell-based, cisplatin combos, synergistic combos for chromothripsis tumors (AID 1671457).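 Also: cells exposed to compound for four days before readout.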 Particulars: LFS_MB_2R medulloblastoma cells, stronger effect = higher value.
Experiment [15] is described as follows: growth inhibition, MDA-MB-436, cell-based, BGB or cisplatin combos, synergistic combos for chromothripsis tumors (AID 1671458; call rule not given here;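 also: cells exposed for 96 hours; 0% = vehicle DMSO and 100% = killing by high DMSO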). Conditions: MDA-MB-436 breast carcinoma growth inhibition, drug combinations, stronger effect = higher value.
Experiment [16] in a line: UWB1.289_BRCA1 ovarian cancer growth, cell-based, BGB or cisplatin combinations (AID 1671459). Particulars: UWB1.289 BRCA1 ovarian carcinoma, drug combinations, stronger effect = higher value.
Experiment [17] is described as follows: drug combination toxicity in non-malignant astrocytes – cell-based, BGB or cisplatin IC20 combos, cytotoxicity control for chromothriptic childhood tumor combination screen (AID 1671460).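 Also: cells exposed to compounds for 96 hours before viability readout; 0% = vehicle and 100% = killing control.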 Conditions: Human astrocytes, viability inhibition, drug combinations, at 0.5 µM, stronger effect = higher value.
Experiment [18] in a line: BT084 cell growth, single and combined drugs, ICGC_MB145, cisplatin and BGB IC40 combos (AID 1671461).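 Also: cells exposed to drugs for 96 hours; 0% = vehicle DMSO and 100% = high DMSO full killing control.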 Particulars: BT084 medulloblastoma cells, drug combinations, stronger effect = higher value.
Experiment [19] in a line: RCMB18 cell growth, single agent and combined, cisplatin and BGB IC40 combos (AID 1671462).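 Also: cells exposed to compound for four days.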 Conditions: RCMB18 medulloblastoma cells, stronger effect = higher value.
A short description of experiment [20]: CRL1545 cell growth, single agent and combined, cisplatin and BGB IC20 combos (AID 1671464).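 Also: cells exposed to compound for 96 hours before readout; 0% = vehicle DMSO and 100% = high DMSO killing control.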 Conditions: CRL1545 osteosarcoma cells, stronger effect = higher value.
Where [21] appears, read: measured here: combination with cisplatin, at 0.5 µM.
The mark [22] stands for this setting: measured here: combination with cisplatin, at 5 µM.

`CC(C)NC[C@@H](O)COc1ccc(CC(N)=O)cc1`: the period change in experiment [1] is 0.075 h (inactive).
On to `Clc1cc(Cl)c(OCC#CI)cc1Cl`, for which, in [2], the inhibition stood at 55.6%. In addition, in experiment [3], the score is -0.06. Moreover, in [4], the rescue above control is 11. In [5], the cytochrome c release ratio was found to be 8.98.
For `O=P(O)(O)C(Cl)(Cl)P(=O)(O)O`, the compound was classed as inactive in [6].
As for `CCC1C(=O)OCC1Cc1cncn1C` (stereo not drawn), in [6], the compound was classed as inactive.
On the same count and under the same terms, the value for `Nc1c[n+](N2CCOCC2)no1` was “inactive”.
For the compound `CN1CC[C@H](c2c(O)cc(O)c3c(=O)cc(-c4ccccc4Cl)oc23)[C@H](O)C1`, in experiment [7], the SSMD was 1.33, the cell count is 6730 and the plate-normalised HSF1 focus index is 1.07 (inactive).
In the case of `O=C1NCN(c2ccccc2)C12CCN(CCCC(c1ccc(F)cc1)c1ccc(F)cc1)CC2`, in experiment [1], the period change was -0.085 h (inactive). Besides, the compound was called inactive in [6].
`CCOc1ccccc1OCC1CNCCO1` (stereo not drawn): the inhibition in experiment [2] was -5.29%. This compound also gave a score in experiment [3] of 1.39. The same compound had a rescue above control in experiment [4] of -3.95. The cytochrome c release ratio in [5] worked out at 1.06.
With `CCN(CC)C(=O)c1cccnc1`, the red/green cell ratio (normalised) in experiment [8] (actives lie on both sides, counts scaled to control wells, 1 = unselective) was 1.14 (inactive). For the same compound, the normalised cell number in experiment [8] (measured here: epithelial PC-3E GFP cell survival) worked out at 0.99; in [8] (measured here: mesenchymal TEM4-18 mCherry cell survival), 1.13.
In the case of `Cc1ccc2nc(N)[nH]c(=O)c2c1Sc1ccncc1`, the inhibition in [9] (at 0.5 µM) was -7.14% (inactive); in [9] (measured here: combination with BGB IC40, at 0.05 µM), -4.51%; in experiment [9] (setting [21]), -35.9%; in experiment [9] (setting [22]), 0.93%; in experiment [10] (at 0.5 µM), -33.1% (inactive); in experiment [10] (measured here: with BGB IC20, at 0.5 µM), -36.1%. Moreover, the inhibition is 7.13% in experiment [10] (measured here: with BGB IC20, at 5 µM); -25.9% in experiment [10] (measured here: with cisplatin IC20, at 0.5 µM); 0.276% in experiment [10] (measured here: with cisplatin IC20, at 5 µM); 0.242% in experiment [10] (single agent, at 5 µM); -63.7% (inactive) in experiment [11] (at 0.5 µM); -72.3% in [11] (measured here: combination with BGB at IC20, at 0.5 µM). The inhibition in experiment [11] (measured here: combination with cisplatin at IC20, at 0.5 µM) is -84.4%; in experiment [12] (at 0.5 µM) it was -15.4% (inactive); in experiment [12] (measured here: combo with BGB at IC20, at 0.5 µM) it was -11.9%; in [12] (measured here: combo with cisplatin at IC20, at 0.5 µM) it was -25.1%; in [13] (at 0.5 µM), -17.5% (inactive); in [13] (measured here: inhibition with BGB combination, at 0.05 µM) it was 4.97%. Moreover, the inhibition in [13] (measured here: inhibition with cisplatin combination, at 0.05 µM) was -23%; in experiment [14] (at 0.5 µM), -12.4% (inactive); in experiment [14] (setting [21]), -25.9%; in [14] (setting [22]), -11.5%; in experiment [15] (at 0.5 µM), -7.12% (inactive); in experiment [15] (measured here: BGB combination, at 0.5 µM), -5.47%. The inhibition is 11% in experiment [15] (measured here: BGB combination, at 5 µM); -13.7% in [15] (measured here: cisplatin combination, at 0.5 µM); 37.3% in experiment [15] (measured here: cisplatin combination, at 5 µM); -8.1% in experiment [16] (BGB combination, concentration series, at 5 µM); -23.6% (inactive) in [16] (at 0.5 µM); -9.76% in [16] (cisplatin combination, concentration series, at 5 µM). Further, the inhibition in [17] was -6.91% (inactive); in [17] (measured here: combo with BGB IC20) it was -8.77%; in [17] (measured here: combo with cisplatin IC20) it was -12.3%; in experiment [18] (at 0.5 µM), 3.52% (inactive); in experiment [18] (cisplatin combination, at 0.5 µM), -1.35%; in [18] (cisplatin combination, at 5 µM), -137%. For the same compound, the inhibition is -7.71% in [18] (measured here: BGB IC40 combination 0.05 uM, at 0.05 µM); 6.61% in [18] (single agent, at 5 µM); -22.7% (inactive) in experiment [19] (at 0.5 µM); -4.62% in experiment [19] (cisplatin combo, at 5 µM); -25.2% in experiment [19] (measured here: BGB IC40 combination, at 0.05 µM); -45.9% in experiment [19] (setting [21]). Also, the inhibition in experiment [19] (single agent, at 5 µM) was 12.6%; in experiment [20] (at 0.5 µM) it was -26.5% (inactive); in [20] (measured here: with BGB IC20 combination, at 0.5 µM) it was -34.6%; in experiment [20] (measured here: with cisplatin IC20 combination, at 0.5 µM) it was -24.4%; in experiment [20] (single agent, at 0.05 µM) it was -59.1%; in experiment [20] (single agent, at 5 µM), -14.1%.

As a reminder, the inhibition is the change of the read-out against control, counted positive when it falls.
